Results on 27 molecules are retold here after PubChem BioAssay AID686978 (National Center for Advancing Translational Sciences (NCATS), 2013).

Where “and” joins values, the source holds several entries; their conditions need not be identical. Equal values may be shown once. The whole screen tested about 420,000 compounds, of which about 64,000 (15%) were called active. Not shown: some 27% with an inconclusive outcome. Calls follow the shape of the dose curve; as a rule, active = well fitted inhibition curve with a large enough effect; inconclusive = small, poorly fitted or top-dose-only effect; inactive = flat fitted curve, though single readings scatter. Not all results are given here. Where a call stands in place of a potency, no number is given. Some compounds were tested as several samples or in several runs, with calls that do not always agree.
Potency is read from the fitted curve at half-maximal effect.

This experiment is described as follows: qHTS for Inhibitors of human tyrosyl-DNA phosphodiesterase 1 (TDP1): qHTS in cells in absence of CPT. Also: nearly all actives have a fitted effect of over 55% in size. Conditions: DT40 Tdp1-/- hTDP1 cells, no CPT, ATP luminescence, 48 h; activity change, negative = growth inhibition: at 46.2 µM (top of the series). Put shortly: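 Seeded 400 DT40-hTDP1 cells/well (vehicle DMSO, no 20 nM CPT); pinned compounds; ≥48 hr at 37 °C; CellTiter-Glo luminescence as viability measure.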
In general terms: Quantitative high-throughput screening tests each substance at several concentrations.
In the case of `COc1ccc(OCCCON2C(=O)c3ccccc3C2=O)cc1`, the Potency result is “inactive”.
As to `CCN(C(=O)CSc1nc(N)cc(=O)[nH]1)C1CCS(=O)(=O)C1` (configuration not stated), the Potency result was “inactive”.
For `COc1ccc(S(=O)(=O)N2CCN(C(=S)NCC3CCCO3)CC2)cc1OC` (configuration not stated) the value was “inactive”; for `COc1cc(-c2cc(C(=O)OCC(=O)Nc3ccc4c(c3)OCO4)c3ccccc3n2)cc(OC)c1OC`, “inactive”; for `Cc1nn2c(=O)cc(COC(=O)c3ccccc3NC(=O)COc3ccccc3C)nc2s1`, “inactive”.
As for `COC(=O)c1oc2ccc(Br)cc2c1NC(C)=O`, the Potency result was “inactive”.
Take `CC1(C)CCc2nc(SCc3ccccc3)c(C#N)cc2C1`: the Potency entry is “inactive”.
`S=c1[nH]nc(-c2cc(-c3ccsc3)n[nH]2)n1-c1ccccc1`: the Potency entry is “inactive”.
Regarding `Cc1cc(C)n2nc(SCC(N)=O)nc2n1`, the Potency result is “inactive”.
Turning to `COc1ccc(N2CCN(CCNC(=O)c3nnc(Cc4c(F)cccc4Cl)o3)CC2)cc1`, the Potency entry was “inactive”.
In the case of `CC(=O)NS(=O)(=O)c1ccc(NC(=O)C2C3C=CC(C3)C2C(=O)O)cc1` (configuration not stated), the Potency result is “inactive”.
With `O=C(C1=C(O)C(=O)N(CCOCCO)C1c1ccccn1)c1cccs1` (configuration not stated) the entry was “inactive”.
`N#Cc1ccc(C(=O)Nc2nc(-c3cccs3)c(C(=O)C(F)(F)F)s2)cc1`: the Potency is 1.3 µM (active).
For `CCC(Cc1ccccc1)NC(=O)C1CCCCC1` (configuration not stated), the Potency result was “inactive”.
As to `CC(=O)N1CCN(Cc2cc(=O)oc3cc(C)ccc23)CC1`, the Potency entry is “inactive”.
With `CCc1ccc2nc3sc(C(=O)Nc4nnc(CC)s4)c(N)c3cc2c1` the figure was 18.4 µM (active); with `CCN1C(=O)[C@@H]2[C@@H](c3ccc(-c4ccccc4)cc3)N3CCCC[C@@]3(C(=O)OC)[C@@H]2C1=O`, 16.4 µM (active); with `O=C(Nc1cccc2ncccc12)c1ccc(-c2ccc(Cl)cc2Cl)o1`, 20.6 µM (active).
With `O=C(/C(=C/c1cccc(Cl)c1)c1nc2ccccc2[nH]1)c1ccccc1`, the Potency is 23.1 µM (active).
As for `COCCN(C(=O)COC(=O)Cc1cccc(OC)c1)c1c(N)n(Cc2ccccc2)c(=O)[nH]c1=O`, the Potency result is “inactive”.
Take `O=S(=O)(c1ccc(Cl)s1)N1CCC2(CC1)OCCO2`: the Potency result is “inactive”.
For `O=C(CO/N=C/c1ccccc1OC(F)F)NC1CCCC1` the value was “inactive”; for `CC(C)C(NC(=O)c1ccc(Cl)cc1)C(=O)O` (configuration not stated), “inactive”; for `Cc1ccccc1-c1nc(CS(=O)(=O)CC(=O)NC(C)c2ccccc2)c(C)o1` (configuration not stated), “inactive and 16.4 µM (active)”.
For `COc1ccc(NC(C)=O)cc1NC(=O)CN1CCN(c2ccc(F)cc2)CC1` the value was “inactive”; for `COc1ccc(NC(=O)CN(C)S(=O)(=O)c2ccccc2)cc1OC`, “inactive”; for `O=C(CC(c1ccccc1)c1ccccc1)NCC(O)c1ccc([N+](=O)[O-])cc1` (configuration not stated), “inactive”.
